For eight compounds, outcome and Potency results are on record in PubChem BioAssay (Tox21).

The nature of experiment [1]: qHTS assay to test for compound auto fluorescence at 535 nm (green) in HEK293 cells (AID 720680). (In qHTS, concentration-response curves come from the screen itself.)
Experiment [2] is described as follows: qHTS assay to test for compound auto fluorescence at 535 nm (green) in HEK293 cell free culture (AID 720682). Put shortly:
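Fluorescein serves as the green reference fluorophore; each compound's intrinsic emission at 535 nm (excitation 485 nm) is reported as an equivalent amount of that dye, measured in serum-containing DMEM without cells.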

Experiment [3] can be described thus: qHTS assay to test for compound auto fluorescence at 590 nm (red) in HEK293 cell free culture (AID 720683). Put shortly: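 Red-channel autofluorescence of compounds in culture medium (DMEM, 10% FBS), no cells, measured at 540/590 nm. Rose Bengal sodium is the reference fluorophore for equivalence.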
Experiment [4] is described as follows: qHTS assay to test for compound auto fluorescence at 590 nm (red) in HepG2 cell free culture (AID 720684). In a few lines: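 Plate contents were MEM with 10% FBS plus test compound or DMSO, no cells. Fluorescence was recorded with 540 nm excitation and 590 nm emission.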
A short description of experiment [5]: qHTS assay to test for compound auto fluorescence at 460 nm (blue) in HepG2 cell free culture (AID 720685). Put shortly:
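Compound (23 nL) or DMSO pinned into cell-free MEM with 10% FBS; blue fluorescence read at 405/460 nm excitation/emission, expressed as auto-fluorescence equivalency to triamterene.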

Experiment [6] in a line: qHTS assay to test for compound auto fluorescence at 535 nm (green) in HepG2 cell free culture (AID 720686).
A short description of experiment [7]: qHTS assay to test for compound auto fluorescence at 460 nm (blue) in HepG2 cells (AID 720687). Put shortly:
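Blue-channel autofluorescence (Ex/Em 405/460 nm, triamterene-equivalent) was measured after 1 hr compound exposure at 37 C, 5% CO2. Cells were HepG2, plated overnight at 37 C in MEM plus 10% FBS.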

The nature of experiment [8]: qHTS assay to identify small molecule antagonists of the glucocorticoid receptor (GR) signaling pathway - cell viability counter screen (AID 720693). Also: nearly all actives have a fitted effect of over 55% in size.
Experiment [9] is described as follows: qHTS assay for identifying genotoxic compounds that show differential cytotoxicity against isogenic chicken DT40 cell lines with known DNA damage response pathways - wild type cell line (AID 743012). Also: nearly all actives have a fitted effect of over 60% in size. Also: potency is read from the fitted curve at half-maximal effect. In a few lines: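 Using parental DT40 (300 cells/well), compounds delivered in DMSO incubate 40 h at 37 C/5% CO2. CellTiter-Glo reagent then stands 30 min at room temperature, and luminescence gives cell viability.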

A short description of experiment [10]: qHTS assay for identifying genotoxic compounds that show differential cytotoxicity against isogenic chicken DT40 cell lines with known DNA damage response pathways - Rev3 mutant cell line (AID 743014). Also: nearly all actives have a fitted effect of over 55% in size. Also: potency is read from the fitted curve at half-maximal effect.
A short description of experiment [11]: qHTS assay for identifying genotoxic compounds that show differential cytotoxicity against isogenic chicken DT40 cell lines with known DNA damage response pathways - Rad54/Ku70 mutant cell line (AID 743015). Also: nearly all actives have a fitted effect of over 60% in size. Also: potency is read from the fitted curve at half-maximal effect.
Experiment [12] can be described thus: qHTS assay to identify small molecule antagonists of the androgen receptor (AR) signaling pathway - cell viability counter screen (AID 743033; also: nearly all actives have a fitted effect of over 45% in size).
Experiment [13] has as its target Androgen receptor (Homo sapiens) (UniProt P10275). Briefly: qHTS assay to identify small molecule agonists of the androgen receptor (AR) signaling pathway using the MDA cell line (AID 743040; also: nearly all actives have a fitted effect of over 20% in size). Put shortly: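 After a 5 h incubation at 37C and 0% CO2, MDA-kb2 reporter cells were dosed with compounds in DMSO and kept 16 h under the same conditions. Luciferase activity was then read as luminescence with ONE-Glo.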

A short description of experiment [14]: qHTS assay to identify small molecule antagonists of the androgen receptor (AR) signaling pathway using the MDA cell line - cell viability counter screen (AID 743041; also: nearly all actives have a fitted effect of over 45% in size). In a few lines:
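R1881-driven MDA-kb2 AR-luc cells, 3,000/well, were dosed with library compounds for 16 h; cell health came from CellTiter-Fluor fluorescence in the reporter wells.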

Experiment [15] in a line: qHTS assay to identify small molecule antagonists of the thyroid receptor (TR) signaling pathway - cell viability counter screen (AID 743064). Also: nearly all actives have a fitted effect of over 50% in size. Put shortly:
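Fluorescence from CellTiter-Fluor, added after 23.5 h exposure at 37 °C, reported viability of GH3.TRE-Luc cells co-treated with compound and 1 nM T3. Measured in the same wells as the luciferase TR readout.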

The target of experiment [16] is Glucocorticoid receptor (Homo sapiens) (UniProt P04150). Briefly: qHTS assay to identify small molecule antagonists of the glucocorticoid receptor (GR) signaling pathway (AID 720692; active = well fitted inhibition curve with a large enough effect in the signal ratio in the repeat runs, not every such curve was filed as active; the % refers to the signal ratio). Put shortly: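 Dexamethasone (5 nM final) stimulated a stably integrated GRE-beta-lactamase reporter in HeLa cells during 18 h co-incubation with compounds; signal was quantified as fluorescence intensity of B/G FRET substrate after 2 h.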

Experiment [17] deals with Androgen receptor (Homo sapiens) (UniProt P10275). Description: qHTS assay to identify small molecule agonists of the androgen receptor (AR) signaling pathway (AID 743036; active = well fitted activation curve with a large enough effect in the signal ratio in the repeat runs, with a control signal flat, not every such curve was filed as active; the % refers to the signal ratio). Put shortly: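 Fluorescence from a beta-lactamase FRET substrate served as read-out in AR-UAS-bla GripTite HEK293 cells. Cells were treated with DMSO-dissolved compounds for 16 h at 37C, then with LiveBLAzer B/G substrate for 2 h at room temperature.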

For experiment [18] the target is unchanged. Description: qHTS assay to identify small molecule antagonists of the androgen receptor (AR) signaling pathway using the MDA cell line (AID 743042; also: nearly all actives have a fitted effect of over 55% in size). In a few lines:
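Antagonist mode: compounds plus R1881 agonist added to MDA-kb2 AR-luc cells, incubated 16 h at 37C. Luciferase reporter luminescence quantified, with multiplexed CellTiter-Fluor readout for cell viability.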

Experiment [19] deals with Glucocorticoid receptor (Homo sapiens) (UniProt P04150). Briefly: qHTS assay to identify small molecule agonists of the glucocorticoid receptor (GR) signaling pathway (AID 720691; active = well fitted activation curve with a large enough effect in the signal ratio in the repeat runs, not every such curve was filed as active; the % refers to the signal ratio). In a few lines: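 Reporter read-out: fluorescence intensity following 2 h room-temperature LiveBLAzer B/G FRET substrate loading. Prior step: GR-bla HeLa cells held 4 h, then treated 18 h at 37 C.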

Experiment [20] can be described thus: qHTS assay to test for compound auto fluorescence at 460 nm (blue) in HEK293 cell free culture (AID 720681). In a few lines: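 Blue fluorescence (Ex 405/Em 460 nm, triamterene-equivalent) was read immediately after pin transfer of compound or DMSO into medium (DMEM, 10% FBS) without cells.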

Molecules are shown by their SMILES. Values without a mark were called inactive. Records with an inconclusive call do not appear. Activity calls are given as the source filed them. Unless noted, calls follow the shape of the dose curve; as a rule, active = well fitted curve in the direction sought with a large enough effect in the repeat runs; inconclusive = weak or mixed curves; inactive = no such curve, though single readings can be large; an effect the other way counts as inactive or inconclusive.

Sequence of Glucocorticoid receptor (Homo sapiens) (P04150 whole entry, looked up): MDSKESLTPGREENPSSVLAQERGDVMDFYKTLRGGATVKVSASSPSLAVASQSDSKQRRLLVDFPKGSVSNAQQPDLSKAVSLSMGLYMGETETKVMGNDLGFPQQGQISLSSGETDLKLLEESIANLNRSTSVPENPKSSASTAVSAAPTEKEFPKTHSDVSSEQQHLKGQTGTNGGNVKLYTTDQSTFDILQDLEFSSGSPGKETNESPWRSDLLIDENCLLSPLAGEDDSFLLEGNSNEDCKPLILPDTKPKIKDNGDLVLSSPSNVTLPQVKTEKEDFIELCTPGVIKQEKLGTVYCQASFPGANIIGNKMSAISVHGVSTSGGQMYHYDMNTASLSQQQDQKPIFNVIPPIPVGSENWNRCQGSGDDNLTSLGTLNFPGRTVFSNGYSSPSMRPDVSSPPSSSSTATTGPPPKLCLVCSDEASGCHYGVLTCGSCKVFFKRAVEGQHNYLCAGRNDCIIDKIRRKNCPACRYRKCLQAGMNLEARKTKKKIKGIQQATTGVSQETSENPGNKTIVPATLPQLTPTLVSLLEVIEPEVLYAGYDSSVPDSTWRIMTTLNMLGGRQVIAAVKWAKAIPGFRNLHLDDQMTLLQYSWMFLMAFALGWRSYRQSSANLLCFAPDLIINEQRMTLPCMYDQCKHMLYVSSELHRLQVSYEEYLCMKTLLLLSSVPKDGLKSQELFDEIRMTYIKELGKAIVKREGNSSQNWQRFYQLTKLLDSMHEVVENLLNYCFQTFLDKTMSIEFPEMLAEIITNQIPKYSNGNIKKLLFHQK
Sequence of Androgen receptor (Homo sapiens) (P10275 whole entry, looked up): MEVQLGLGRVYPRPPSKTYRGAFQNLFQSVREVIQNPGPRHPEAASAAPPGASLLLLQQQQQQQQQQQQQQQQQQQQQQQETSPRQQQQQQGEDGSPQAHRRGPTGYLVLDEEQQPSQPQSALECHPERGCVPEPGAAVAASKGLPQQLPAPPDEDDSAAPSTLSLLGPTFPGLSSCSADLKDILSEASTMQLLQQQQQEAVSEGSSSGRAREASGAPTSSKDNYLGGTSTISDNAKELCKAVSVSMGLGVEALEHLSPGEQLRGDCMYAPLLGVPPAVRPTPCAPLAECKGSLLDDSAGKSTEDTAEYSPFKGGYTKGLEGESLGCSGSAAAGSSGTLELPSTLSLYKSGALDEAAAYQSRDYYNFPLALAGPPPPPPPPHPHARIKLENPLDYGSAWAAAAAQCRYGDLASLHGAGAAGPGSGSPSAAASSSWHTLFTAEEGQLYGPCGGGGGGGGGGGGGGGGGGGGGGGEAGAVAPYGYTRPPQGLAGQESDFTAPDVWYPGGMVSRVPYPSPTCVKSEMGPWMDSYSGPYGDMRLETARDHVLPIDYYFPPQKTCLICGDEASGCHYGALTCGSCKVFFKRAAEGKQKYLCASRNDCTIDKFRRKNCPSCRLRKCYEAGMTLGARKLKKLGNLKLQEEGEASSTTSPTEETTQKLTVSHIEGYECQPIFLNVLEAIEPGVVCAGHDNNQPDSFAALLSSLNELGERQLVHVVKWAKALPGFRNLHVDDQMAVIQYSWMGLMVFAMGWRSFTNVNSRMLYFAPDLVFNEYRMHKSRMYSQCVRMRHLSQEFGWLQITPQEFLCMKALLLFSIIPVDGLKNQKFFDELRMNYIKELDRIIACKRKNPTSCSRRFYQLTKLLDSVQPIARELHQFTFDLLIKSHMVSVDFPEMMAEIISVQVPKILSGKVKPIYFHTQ

Turning to `Clc1cccc(C(c2ccc3nc[nH]c3c2)n2ccnc2)c1` (configuration not stated), the compound was classed as inactive in experiment [1], in experiment [2], in experiment [3], in experiment [4], in experiment [5] and in [6]. The compound was classed as inactive in experiment [7] and in experiment [13]. Moreover, the Potency entry in experiment [8], in experiment [12], in experiment [14] and in [15] was “inactive” in each case. Moreover, the values for the Potency in [9], in [10] and in [11] were 21.1 µM (active), 26.6 µM (active) and 26.6 µM (active), respectively.

Turning to `CCCCCCCCCCCCSCCOCCO`, the compound was called inactive in experiment [1], in [2], in experiment [3], in experiment [4], in experiment [5] and in [6]. Also, the call in experiment [7] was inactive. For the same compound, the Potency result in experiment [16], in experiment [8], in experiment [10], in experiment [11], in [12] and in experiment [14] was “inactive” throughout. For the same compound, in [15], the Potency entry was “inactive”.

Turning to `CC1(C)[C@@H]2CC[C@]3(C2)[C@@H]1C(=O)CCC3(C)C`, the compound was classed as inactive in experiment [1], in experiment [2], in experiment [3], in experiment [5], in experiment [6] and in [7]. The compound was classed as inactive in experiment [17] and in experiment [13]. The Potency entry in [8], in experiment [12], in [14], in experiment [18] and in experiment [15] was “inactive” each time.

As to `COC(=O)/C=C/C(C)=C\C=C\C(C)=C\C=C\C=C(C)\C=C\C=C(C)\C=C\C(=O)O`, the call in experiment [1], in experiment [2], in experiment [3], in experiment [4], in experiment [5] and in [6] was inactive. Also, the outcome in experiment [7], in experiment [17] and in experiment [13] was inactive. Also, the Potency entry in experiment [19], in experiment [8], in experiment [12], in experiment [14], in [18] and in experiment [15] was “inactive” each time. In addition, the Potency in experiment [10] is 54.5 µM (active).

For the compound `C[C@]12CCC(=O)C=C1[C@@H]1C[C@@H]1[C@H]1[C@@H]3[C@@H]4C[C@@H]4[C@@]4(CCC(=O)O4)[C@@]3(C)CC[C@@H]12`, the compound was called inactive in experiment [2], in [3], in experiment [4], in experiment [5], in experiment [6] and in experiment [7]. Also, the Potency is 9.44 µM (active) in [9] and 11.9 µM (active) in experiment [10]. Besides, the Potency result in experiment [12] and in experiment [14] was “inactive” in each case.

Take `O=C(O)c1cccnc1Nc1cccc(C(F)(F)F)c1`: the Potency entry in experiment [20], in [19], in [16], in experiment [8], in [9] and in [10] was “inactive” each time. Besides, the Potency result in experiment [11], in experiment [12], in experiment [14] and in experiment [15] was “inactive” each time. In addition, the call in experiment [2], in experiment [3], in experiment [4], in experiment [5], in experiment [6] and in [7] was inactive.

For the compound `O=C(O)c1ccncc1`, the outcome in [2], in experiment [3], in experiment [4], in experiment [5], in experiment [6] and in experiment [7] was inactive. The outcome in [17] and in experiment [13] was inactive. Besides, the Potency result in experiment [16], in experiment [8], in [9], in experiment [10], in experiment [11] and in [12] was “inactive” each time. For the same compound, the Potency result in experiment [14], in [18] and in [15] was “inactive” in each case.

For the compound `Cc1cc(C)n(CO)n1`, the Potency entry in experiment [20], in [19], in [16], in [8], in experiment [9] and in experiment [10] was “inactive” throughout. The Potency entry in experiment [11], in experiment [12], in experiment [14] and in experiment [15] was “inactive” each time. The compound was called inactive in [2], in experiment [3], in [4], in experiment [5], in experiment [6] and in experiment [7].
